Experimental data from PubChem BioAssay.
The other results are listed elsewhere or left out. Calls of active or inactive are those of the source.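 How the source made its calls, unless noted: active means mean inhibition above about 50% in the one-dose retest (limit read from the data); inactive means the rest.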

Legend:
[1] = molecular target: Sentrin-specific protease 8 (Homo sapiens) (UniProt Q96LD8); assay: human SENP8 peptidase blockers, hit retest – biochemical, luminescence, single concentration, confirmation (AID 488912;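 active means mean inhibition across replicates above about 50%, limit read from the data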); settings: Recombinant SENP8, Z-RLRGG-aminoluciferin luminescence, 60 min; at 12.5 µM; stronger effect = higher value
Sequence of Sentrin-specific protease 8 (Homo sapiens) (Q96LD8 whole entry, looked up, the tested form may be a part): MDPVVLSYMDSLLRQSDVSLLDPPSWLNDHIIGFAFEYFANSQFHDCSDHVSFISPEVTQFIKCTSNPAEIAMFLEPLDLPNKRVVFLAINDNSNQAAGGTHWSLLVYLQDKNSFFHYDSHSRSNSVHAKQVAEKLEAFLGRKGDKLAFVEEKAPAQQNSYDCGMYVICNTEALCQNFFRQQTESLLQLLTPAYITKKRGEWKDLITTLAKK

[2] = molecular target: Sentrin-specific protease 6 (Homo sapiens) (UniProt Q9GZR1); assay: inhibition of human SENP6 catalytic domain – biochemical, luminescence, single concentration, confirmation (AID 488915); settings: recombinant SENP6, Z-RLRGG-aminoluciferin luminescence; at 12.5 µM; stronger effect = higher value
Sequence of Sentrin-specific protease 6 (Homo sapiens) (Q9GZR1 628-1112 limits assumed): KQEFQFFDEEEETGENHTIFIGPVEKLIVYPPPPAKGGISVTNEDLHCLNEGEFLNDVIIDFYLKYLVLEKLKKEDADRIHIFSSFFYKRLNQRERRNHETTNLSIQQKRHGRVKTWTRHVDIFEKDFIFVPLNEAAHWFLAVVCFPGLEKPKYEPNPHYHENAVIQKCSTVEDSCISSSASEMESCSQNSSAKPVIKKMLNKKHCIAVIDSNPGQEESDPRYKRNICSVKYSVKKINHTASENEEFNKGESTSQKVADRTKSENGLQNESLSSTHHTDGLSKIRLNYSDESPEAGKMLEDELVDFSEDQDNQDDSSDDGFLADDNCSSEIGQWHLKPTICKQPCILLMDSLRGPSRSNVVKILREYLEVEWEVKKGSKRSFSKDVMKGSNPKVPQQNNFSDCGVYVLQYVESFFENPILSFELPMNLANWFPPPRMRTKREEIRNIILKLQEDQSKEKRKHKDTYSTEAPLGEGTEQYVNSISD

[3] = molecular target: Sentrin-specific protease 7 (Homo sapiens) (UniProt Q9BQF6); assay: human SENP7 peptidase blockers, hit retest – biochemical, luminescence, single concentration, confirmation (AID 488917); settings: recombinant SENP7, Z-RLRGG-aminoluciferin luminescence, 40 min; at 12.5 µM; stronger effect = higher value
Sequence of Sentrin-specific protease 7 (Homo sapiens) (Q9BQF6 706-1050 limits assumed): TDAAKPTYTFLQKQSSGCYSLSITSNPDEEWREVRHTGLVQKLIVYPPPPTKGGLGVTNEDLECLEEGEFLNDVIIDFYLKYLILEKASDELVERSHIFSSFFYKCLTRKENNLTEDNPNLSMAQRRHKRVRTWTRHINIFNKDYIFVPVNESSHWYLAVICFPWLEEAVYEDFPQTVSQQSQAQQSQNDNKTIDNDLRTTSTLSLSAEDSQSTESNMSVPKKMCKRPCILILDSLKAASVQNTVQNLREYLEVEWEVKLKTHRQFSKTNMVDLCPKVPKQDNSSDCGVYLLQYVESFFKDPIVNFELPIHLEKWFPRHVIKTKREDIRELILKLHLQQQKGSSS

Caspase-3 (Homo sapiens) = Caspase-3 (Homo sapiens) (UniProt P42574); assay: human caspase-3 activity blockade, out-of-family – biochemical, single concentration, selectivity assay for SENP inhibitor project, confirmation (AID 488918;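 active means mean inhibition above about 50%, limit read from the data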;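 further: plate controls were enzyme with DMSO for no effect and wells without caspase-3 for full effect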); settings: purified caspase-3, Z-DEVD-aminoluciferin luminescence, 60 min; at 12.5 µM; stronger effect = higher value
Sequence of Caspase-3 (Homo sapiens) (P42574 28-227 limits assumed): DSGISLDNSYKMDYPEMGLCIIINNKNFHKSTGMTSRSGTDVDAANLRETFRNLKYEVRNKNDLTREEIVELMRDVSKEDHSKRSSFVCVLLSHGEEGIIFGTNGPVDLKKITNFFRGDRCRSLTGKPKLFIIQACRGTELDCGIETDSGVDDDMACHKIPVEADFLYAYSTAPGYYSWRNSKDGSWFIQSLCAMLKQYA

[4] = Ultra-Glo luciferase signal interference – biochemical, single concentration, SENP8 reaction pre-completed, artefact control for SENP inhibitor project, confirmation (AID 488919;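 active means mean inhibition above about 50% when retested at one dose, limit read from the data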;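 further: plate controls were DMSO wells with completed reaction for no effect and substrate without enzyme for full effect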); settings: Pre-incubated SENP8/Z-RLRGG-aminoluciferin, luciferase luminescence interference; at 12.5 µM; stronger effect = higher value
[5] = PERK-eIF2a-CHOP pathway stimulators, retested – cell-based, CHO-CHOP luciferase reporter, single concentration, confirmation (AID 463112; in the data active means activation above about 33%;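 further: 0% = DMSO wells and 100% = tunicamycin 10 µg/mL wells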); settings: CHO-CHOP cells, CHOP-luciferase reporter luminescence; at 10 µM; stronger effect = higher value; percent of tunicamycin response, DMSO as zero
[6] = HIF-2a driven luciferase blockers, single dose – luminescence, 786-0 RCC cells, confirmation (AID 651580;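 active means mean inhibition across four replicates of at least 40 percent at the single tested concentration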); settings: HIF-2a luciferase reporter luminescence, overnight, at 18.8 µM, stronger effect = higher value
[7] = HIF-1a luciferase reporter signal reduction – MiaPaCa-2 cells, single concentration, counter-screen for HIF-2a inhibitor project, confirmation (AID 651589;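 active means mean inhibition of the reporter signal across four replicates at the single tested dose of 50% or more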); settings: MiaPaCa-2 HIF-1a luciferase reporter, desferoxamine, overnight; at 18.8 µM; stronger effect = higher value
[8] = molecular target: Tumor necrosis factor receptor superfamily member 10B (Homo sapiens) (UniProt O14763); assay: viability loss of caspase-8 NB7 cells with TRAIL – with/without TRAIL, luminescence panel, confirmation (AID 651596; in the data active means activity above about 50%); settings: NB7 neuroblastoma + caspase-8, TRAIL sensitization, NB7 Caspase-8, with TRAIL, mean of runs, at 10 µM, stronger effect = higher value
Sequence of Tumor necrosis factor receptor superfamily member 10B (Homo sapiens) (O14763 whole entry, looked up): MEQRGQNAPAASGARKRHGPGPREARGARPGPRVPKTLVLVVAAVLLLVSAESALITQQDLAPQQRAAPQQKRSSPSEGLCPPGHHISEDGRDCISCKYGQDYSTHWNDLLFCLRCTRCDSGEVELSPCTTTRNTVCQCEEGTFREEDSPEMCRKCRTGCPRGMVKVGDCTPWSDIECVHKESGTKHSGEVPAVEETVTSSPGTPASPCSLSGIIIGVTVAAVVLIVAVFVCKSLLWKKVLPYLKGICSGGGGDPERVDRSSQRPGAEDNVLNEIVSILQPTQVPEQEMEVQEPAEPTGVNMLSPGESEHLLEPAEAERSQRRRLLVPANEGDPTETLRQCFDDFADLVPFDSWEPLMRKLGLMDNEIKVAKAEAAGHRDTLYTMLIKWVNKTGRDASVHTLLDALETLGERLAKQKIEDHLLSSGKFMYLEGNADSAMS

[9] = as above; settings: NB7 neuroblastoma + caspase-8, without TRAIL, NB7 Caspase-8, without TRAIL, mean of runs, at 10 µM

Cc1ccc(/C=N/NC(=O)c2cc3ccccc3cc2O)o1
active: inhibition [1] 67% | inhibition [2] 65.9% | inhibition [3] 89.2% | inhibition (Caspase-3 (Homo sapiens)) 76.8% | inhibition [4] 77.6%

Cc1ccc(-n2cc3ccc([N+](=O)[O-])cc3n2)cc1
inactive: inhibition [1] -5.1% | inhibition [2] 20.7% | inhibition (Caspase-3 (Homo sapiens)) 18.7% | inhibition [4] -2.9%
active: inhibition [3] 61.5%

COc1ccc(C(CC(=O)c2ccccc2)S(=O)(=O)c2ccccc2)cc1 (stereo not drawn)
inactive: inhibition [1] 25% | inhibition [2] 33.4% | inhibition [3] 30.3% | inhibition (Caspase-3 (Homo sapiens)) 9% | inhibition [4] 4.7%

Cc1cc(C)nc(S/C=C/C(=O)c2ccccc2)n1
active: activation [5] 83.4% | inhibition [6] 58.6% | inhibition [7] 98.9%

O=C(Nc1cc2ccccc2oc1=O)C1CCCCC1
inactive: inhibition [1] 8.2% | inhibition [2] 4.9% | inhibition [3] 19.1% | inhibition (Caspase-3 (Homo sapiens)) 20.1% | inhibition [4] 3.7%

Nc1[nH][nH]c(=O)c1N=Nc1ccc2c(c1)OCO2
active: inhibition [3] 67.3% | inhibition (Caspase-3 (Homo sapiens)) 74%
inactive: inhibition [1] 41.3% | inhibition [2] 39.2% | inhibition [4] 12%

C/C(=N\NC(=O)c1ccoc1C)c1ccccc1O
active: inhibition [3] 80.7% | inhibition (Caspase-3 (Homo sapiens)) 77.3% | inhibition [4] 63%
inactive: inhibition [1] 38.5% | inhibition [2] 36.8%

Nc1ccccc1/C=N\N=C/c1ccccc1N
inactive: inhibition [2] 45.3% | inhibition [4] 3.9%
active: inhibition [1] 52.9% | inhibition [3] 85.6% | inhibition (Caspase-3 (Homo sapiens)) 68.3%

Cc1cccc(-n2ncc(Cl)c(Cl)c2=O)c1
active: inhibition [7] 101%
99.6%: activity [8]
inactive: activation [5] 29.5% | inhibition [6] 26.4%
99.7%: activity [9]

CC1=NN(C(N)=S)C(=O)C1N=Nc1cc(Cl)ccc1Cl (stereo not drawn)
inactive: inhibition [1] -5.4% | inhibition [2] -1.7% | inhibition [3] 1.9% | inhibition (Caspase-3 (Homo sapiens)) -1.2% | inhibition [4] 1.2%

CSC1=N/C(=C\C=C\c2cccs2)C(=O)S1
active: inhibition [1] 69.4% | inhibition [2] 75.6% | inhibition [3] 85.3% | inhibition (Caspase-3 (Homo sapiens)) 68.1% | inhibition [4] 52.2%

O=C(Nc1ccc(F)cc1)c1cc2c(s1)CCCC2
active: inhibition [1] 93.3% | inhibition [2] 93.7% | inhibition [3] 101% | inhibition (Caspase-3 (Homo sapiens)) 84% | inhibition [4] 84.2%

CCNc1nc(N)nc(Oc2ccc(OCC)nn2)n1
inactive: inhibition [1] 6.2% | inhibition [2] 8.1% | inhibition [3] -2% | inhibition (Caspase-3 (Homo sapiens)) 3.8% | inhibition [4] 0.2%

CNc1nc(Nc2ccc(C)c(Cl)c2)nc(N)c1[N+](=O)[O-]
active: inhibition [1] 97.8% | inhibition [2] 98.7% | inhibition [3] 103% | inhibition (Caspase-3 (Homo sapiens)) 96.9%
inactive: inhibition [4] 18.3%

CSc1ccccc1NC(=O)c1cc(C2CC2)on1
inactive: inhibition [1] 34.7% | inhibition [2] 28.3% | inhibition (Caspase-3 (Homo sapiens)) 41.1% | inhibition [4] 40%
active: inhibition [3] 62.8%

Cc1ccccc1C(=O)Nc1ccc(N2CCCCCC2)cc1
active: inhibition [1] 73.8% | inhibition [2] 72.6% | inhibition [3] 91.7% | inhibition (Caspase-3 (Homo sapiens)) 67.2% | inhibition [4] 51.9%

Cc1cccc(NC(=O)COc2ccc(Br)cc2C)n1
inactive: inhibition [1] 1% | inhibition [2] 50% | inhibition [3] 7.4% | inhibition (Caspase-3 (Homo sapiens)) 20.8% | inhibition [4] 11.1%

CCOC(=O)c1cccc(NC(=O)c2ccc(F)cc2F)c1
inactive: inhibition [2] 48.2%
active: inhibition [1] 54% | inhibition [3] 75.9% | inhibition (Caspase-3 (Homo sapiens)) 67.9% | inhibition [4] 59.7%

CCn1nccc1C(=O)Nc1ccc(Cl)c(Cl)c1
active: inhibition [1] 61.1% | inhibition [2] 57.7% | inhibition [3] 80.6% | inhibition [4] 66.5%
inactive: inhibition (Caspase-3 (Homo sapiens)) 35.5%

COc1cccc(C(=O)Nc2nc3ccc(S(C)(=O)=O)cc3s2)c1
active: inhibition [2] 86.4% | inhibition [3] 98.9% | inhibition (Caspase-3 (Homo sapiens)) 89.2% | inhibition [4] 73.5%
inactive: inhibition [1] 4.4%

Brc1ccccc1C1Nc2cccc3cccc(c23)N1
inactive: inhibition [1] -7.3% | inhibition [2] 3.3% | inhibition [3] -9.3% | inhibition (Caspase-3 (Homo sapiens)) 1.1% | inhibition [4] 3.4%

Brc1ccc(-c2nnc(-c3ccccc3)o2)o1
inactive: inhibition [1] 25.1% | inhibition [4] 19.1%
active: inhibition [2] 50.8% | inhibition [3] 80.1% | inhibition (Caspase-3 (Homo sapiens)) 62.9%

CC(C)(C)c1ccc(NC(=O)NCc2ccco2)cc1
inactive: inhibition [1] -28.3% | inhibition [2] -17.7% | inhibition [3] -5.7% | inhibition (Caspase-3 (Homo sapiens)) -5.5% | inhibition [4] -7.2%

COc1ccccc1C(=O)Nc1ccc(NC(=O)c2ccco2)c(C)c1
active: inhibition [3] 81.2% | inhibition (Caspase-3 (Homo sapiens)) 82.5% | inhibition [4] 58.6%
inactive: inhibition [1] 45.3% | inhibition [2] 47.1%

O=c1c(-c2ccccc2)coc2cc(O)ccc12
active: inhibition [1] 61.7% | inhibition [2] 60.2% | inhibition [3] 88.2% | inhibition (Caspase-3 (Homo sapiens)) 85.9% | inhibition [4] 74.8%

O=c1c2ccccc2ncn1/N=C/c1ccccc1
inactive: inhibition [1] 2.5%
active: inhibition [2] 80.2% | inhibition [3] 97% | inhibition (Caspase-3 (Homo sapiens)) 86.6% | inhibition [4] 69%
